We go through 40 sequences from the supplement of paper PMC6555819.

The experiment concerns VDR:RXRa (NR concentration 270 nM, RXRa partner concentration 90 nM). Description: PBM binding z-score (relative to random genomic background probes); higher = stronger binding; sequences stand for … in GC…GCGATTGACAGCGTAGAATGAAGG
The procedure:
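Protein-binding microarray (Agilent 4x180K custom design, double-stranded 60-nt probes: 5' GC cap, 34-nt variable region, 24-nt constant primer region; full probe sequence given). Purified or IVT nuclear receptor:RXRα heterodimers (3:1 NR:RXRα, mostly 270:90 nM) or homodimers were incubated for 1 h in PBS with 2% milk and no ligand, then detected with Alexa488 antibodies. Fluorescence from o1-orientation probes (~5 replicates averaged) was converted to z-scores against 500 random hg19 background probes. Variable regions are seed direct-repeat (DR0–DR5) sites, all their single-nucleotide variants and half-site ablations.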
CGTCAAAGTTCAACTAAGGTAACCTAAAGCACGC: the PBM binding z-score worked out at 4.68.
For CAAATTAGGTCACGAAAGGTCAAAGTCGAATGAC the value was 7.06; for ACGGACAGGTGAGTGAAGGTAACTCAGCTGGACG, -0.381.
In turn, ACTATTAGTTGACTTAGGGCAACAGATACGACGC gave a PBM binding z-score of 0.323.
With ACTCGGAGGACAAAGGCCAGAGCTACGCCAGTGA the figure was -0.667; with TGTCAAAGTTCAAAGGGAACGTAAGTATCCACAC, 4.92.
With TGAATGAGGGTATAAGATCAGGGAACGTTGCAAA the figure was 0.217; with GGAACGAGCGCAAGTTGATAGCAGAGTTTGATGG, -0.693; with ACTAGCAGGCCAAGTTTGGGTCACGCAAACAAAG, 1.36.
With TAGCCTACGTCATGCGGGCCAGTATAGTGTCGGC the figure was -0.879; with AGTCAAAGTTCACTAGGTAACGTGAGATTCAGCT, 3.88; with CCGACTGGGACAAGGTTACCATAACGCACAGCCA, 0.2.
With CGAACTAGGTCAAGGATAGTGAATCTCCGCACGC, the PBM binding z-score was determined as 1.19.
In turn, TCGAGTAGGTTAGTGGGGGCATTCAGCCAACATA showed a PBM binding z-score of 5.48.
For CAAACTAGGTCAAGGACAGTGAATCTCCGCACGC the value was 1.56; for ACTCGGAGGACAAAGGTCAGCGCTACGCCAGTGA, 3.41.
With CGAACGAGGGCATGACTTGATAGCAAATGCCGAT the figure was 0.573; with TCTAGTTGGCCAAAGGTCACACACTCGAAATGCG, 4.93; with CCAGACTGGTGAGAAGGTAACTCAGCCTCGATTA, -0.455.
For AGTCAAAGATCATCTAGGTAACGTAAGATATGCT the value was 0.0146.
Regarding TCTTGTAGATCAGCGGGTTAAGAAAGCTGGCCAA, the PBM binding z-score came to 0.539.
For CGTCCAAAGTCAAGGTCAGTGAAAGAGACTCGAA the value was 2.11; for AGAATGAGTTTATACGTAGATCAGGGAAGAAAGT, 1.71.
With CCTAGCAGGCCAATCTGGGTCCCTCAAGGCTTGA the figure was -0.831; with CCGACTTGGGCATAAGGTTACCATAAGCCAGCCC, -0.311.
With GCTGCTAGGTCAACTGATGGTCAGCTTAAGCTCG the figure was 1.62; with TCTTGAAGATCAACAGGAGGTTAAGAAAGATCGA, 0.872; with TCTTGGAGATCAGCAGGTTAAGAAAGCTGGCCAA, 0.335.
TCTTGTAGATCAATAGAGGTTCAGAAAGTGCGCT registered a PBM binding z-score of 1.65.
Regarding GCTGCTAGGTCAGGTTGGTCCGCTAACGGGTACG, the PBM binding z-score is 0.681.
For TCTTGTAGATCGAGCAGGTTAAGAAAGCCTGAGT the value was -0.0222.
With TAGCCTAGGTCATTCAGGGGCCAGTATTGAAAGC the figure was 3.18.
For ATCGAAAGGTCGAAGCTGAGTATACCCACCCGAA the value was 2.47.
With CTCGAAAGGTCGTGCTCAGGCGAGTATACCAAAC, the PBM binding z-score was 2.96.
For TCTAGCAGACCAGAGGGTCACTCAAGAGGTACGG, the PBM binding z-score was 1.08.
For CCTATTAGTTGACCATAAGGGCATCCGAAGCTCG the value was 0.862.
With ACTAGCAGGCTAAGTTTGGGTCACTCAAACAAAG the figure was 0.216; with CAAACTAGGTCACACAGGTCAAAGTCCGTGCGTA, 6.73.
Regarding ATACCAAGGTGATCGTGAGGTCGTTGCTACTAAC, the PBM binding z-score was determined as 3.4.
On to ATATGTAGGTTATCGGGTCATGCAGTTTGCGCAT, for which the PBM binding z-score is 4.98.
